# Bioassay records from PubChem BioAssay.
# The list is not random: actives were taken first. Their share in the collection is about 19%.
# HT1080 IDH1KD tx: toxicity to HT-1080 IDH1 knockdown cells (counter line) | HT-1080 IDH1 knockdown viability, ATP luminescence, 48 h | Potency, µM (doses to about 46.1 µM), for inactives: at the top dose activity, negative = toxicity, actives largely listed as cytotoxic | 360,000 tested, 2% active | AID 686971;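 also: potency is read from the fitted curve at half-maximal effect; 0% = DMSO wells and -100% = cell-free medium wells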
#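 Assay cells: HT-1080 with IDH1 knockdown, 750 per well, RPMI/5% FBS. Exposure: 48 h at 37 °C following 2 h pre-incubation. Read: CellTiter-Glo luminescence; fitted concentration-response, curve class assigned.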
# HT1080-NT tox: kills 2HG-producing HT-1080-NT fibrosarcoma cells. HT-1080-NT fibrosarcoma viability, CellTiter-Glo ATP luminescence, 48 h. Potency, µM (highest dose often 46.1 µM), without a hit: at the highest dose activity, negative = less viability, most hits filed as cytotoxic. 360,000 tested, 1.6% active. AID 686970;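 also: NT is the 2HG producing partner of a matched IDH1 knockdown line; potency is read from the fitted curve at half-maximal effect; 0% = DMSO-treated cells and -100% = media-only wells without cells; nearly all actives have a fitted effect of over 55% in size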
#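 A 48-hour cytotoxicity screen used HT-1080-NT cells plated 2 hours before compound delivery. ATP-based CellTiter-Glo luminescence measured viability, normalized to DMSO and no-cell controls.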
# TDP1 cell CPT: growth inhibition of DT40 Tdp1-/-;hTDP1 cells with camptothecin (screen for TDP1 inhibitors). chicken DT40 Tdp1-/-;hTDP1 cells + 20 nM CPT, ATP luminescence, 48 h. Potency, µM (highest dose often 46.2 µM), inactives show at the top dose activity change, negative = growth inhibition, most hits filed as inhibitors. 420,000 tested, 12% active. AID 686979; also: potency is read from the fitted curve at half-maximal effect; nearly all actives have a fitted effect of over 55% in size
#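 Chicken DT40 Tdp1-/- cells stably complemented with human TDP1 were seeded at 400 cells/well in medium containing 20 nM camptothecin, exposed to pin-transferred compounds, and grown at 37 °C for at least 48 hr. Viability was read as ATP luminescence.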
# DT40 TDP1 no CPT: qHTS for Inhibitors of human tyrosyl-DNA phosphodiesterase 1 (TDP1): qHTS in cells in absence of CPT | DT40 Tdp1-/- hTDP1 cells, no CPT, ATP luminescence, 48 h | Potency, µM (titrated, usually from 46.2 µM), inactives show top-dose activity change, negative = growth inhibition, actives largely listed as inhibitors | 420,000 tested, 15% active | AID 686978, 2013; also: potency is read from the fitted curve at half-maximal effect; nearly all actives have a fitted effect of over 55% in size
#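 Chicken DT40 Tdp1-/- cells stably complemented with human TDP1 were seeded at 400 cells/well with DMSO in place of 20 nM camptothecin. After compound pinning, cells grew at least 48 hr at 37 °C; viability read by CellTiter-Glo luminescence.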
# IL1B secr inh: blocks inflammasome-driven IL-1 beta release | THP-1 LPS/ATP IL-1B secretion, AlphaLISA, 16 h; stronger effect = lower value | activity change, % at 57.5 µM | 360,000 tested, 4.7% active; in the data active = activity change below about -50%; inconclusive = mostly about -30% to -49%
#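 THP-1 cells pretreated 1 hr with compounds (up to 57.5 uM final), then stimulated with LPS (250 ng/mL final) plus ATP (1.25 mM final); secreted IL-1B measured by AlphaLISA after 16 hr, decreased signal indicating inhibition.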
# Numbers without * were called inactive; i = inactive; ? = inconclusive; / = no result given; [ ] = remark or other dose. Unless noted, calls follow the shape of the dose curve; as a rule, active = well fitted curve in the direction sought with a large enough effect; inconclusive = small, poorly fitted or top-dose-only effect, or another doubt; inactive = no such curve, though single readings can be large; an effect the other way counts as inactive or inconclusive. Unless noted, % is scaled to controls: 0 for no effect and ±100 for the full control effect.
SMILES,HT1080 IDH1KD tx,HT1080-NT tox,TDP1 cell CPT,DT40 TDP1 no CPT,IL1B secr inh
COC(=O)c1nn(-c2ccc(Oc3ccccc3)cc2)c(=O)cc1O,11.5%,28.6%,-1.0%,?,18.1
CC(C(=O)N1CCc2ccccc21)N1CCN(c2cccc(C(F)(F)F)c2)CC1 (stereo not given),-19.5%,?,-12.5%,?,?
COc1cc(CNc2ccc(O)cc2)cc(Br)c1OCc1ccccc1,-20.7%,?,?,?,-7.7
CCOCCCNC(=O)CN1CCN(Cc2ccc(Cl)cc2)C1=O,19.6%,14.1%,10.5%,-0.4%,27.3
C[C@@H]1COC(=O)[C@H](Cc2ccc(F)cc2)CC/C=C/C[C@@H](CC(=O)N[C@@H](CO)Cc2ccccc2)C(=O)N1,-3.8%,-4.5%,?,25.9µM*,5.8
CCn1c(C(=O)N2CCC(Cc3ccccc3)CC2)cc2sccc21,-4.6%,0.7%,?,?,-15.0
COc1cc(C2C(C#N)=C(N)Oc3c2c(-c2ccccc2)nn3-c2ccccc2)cc(OC)c1OC (stereo not given),-9.0%,-11.8%,?,?,-1.7
COc1ccc(C=C(c2nc3ccccc3s2)c2nc3ccccc3s2)cc1O,?,?,?,20.6µM*,-97.8*
COc1cc(CNc2ncnc3c2[nH]c2ccc(C)cc23)cc(OC)c1,-6.7%,-24.8%,?,20.6µM*,?
CC(=O)NCCn1c(C)cc2ccccc21,-1.8%,-3.5%,-23.4%,?,3.9
O=C(CCS(=O)(=O)c1nc(-c2ccc3c(c2)OCO3)cc(C(F)(F)F)n1)Nc1ccccc1C(F)(F)F,/,/,?,23.1µM*,/
CC(C)n1c(SCC(N)=O)nc2c1c(=O)n(C)c(=O)n2C,4.1%,2.4%,0.4%,-8.4%,-6.0
Cc1oc(-c2cc(F)ccc2F)nc1CN1CCN(c2ncnc3ccccc23)CC1,-6.2%,-16.2%,11.6µM*,20.6µM*,-29.4
Fc1ccc(Nc2nnc(C(F)(F)F)s2)cc1,-17.1%,-17.8%,-13.4%,-27.0%,-69.2*
CCc1nc2c(OCCOc3ccc(F)cc3)cccn2c1N(C)C(=O)c1cccs1,-1.1%,1.9%,18.4µM*,10.3µM*,-24.5
CCOc1cc(-c2nc(-c3ccc(OC)cc3)no2)cc(OCC)c1OCC,12.9%,9.7%,-15.7%,-18.2%,-17.4
CCCCCCCCc1nc(SC(C)C(=O)O)n[nH]1 (stereo not given),0.3%,9.9%,1.8%,3.0%,20.8
COc1ccc(-c2ccc(CN3C(C)C(=O)N(Cc4cn(Cc5ccco5)nn4)CCS3(=O)=O)cc2)cc1 (stereo not given),?,-26.6%,20.6µM*,23.1µM*,5.9
Cc1cccc(NC(=O)CSc2cn[nH]n2)c1,16.9%,11.0%,-6.0%,1.2%,-5.7
Cn1c(CSCc2ccccc2)n[nH]c1=S,-2.6%,?,7.7%,-19.7%,5.5
O=C(NCCCN1CCCCC1)C1CCC(=O)N1CCc1ccccc1 (stereo not given),2.0%,-1.3%,-30.9%,-7.6%,11.3
COc1cc(NC(=O)CCS(=O)(=O)c2nc(-c3cccs3)cc(C(F)(F)F)n2)cc(OC)c1OC,/,/,4.11µM*,6.51µM*,/
Cc1nc2sccn2c1CN1CCOc2ccc(CN3CCN(c4ccc(F)cc4)CC3)cc2C1,/,/,2.91µM*,2.59µM*,/
CCN1C(=O)CC(SC2CC(=O)N(CC)C2=O)C1=O (stereo not given),2.6%,1.8%,3.66µM*,8.2µM*,-1.7
O=C(c1ccc2c(=O)n3c(nc2c1)CCCCC3)N1CCN(C(c2ccccc2)c2ccccc2)CC1,10µM*,17.8µM*,?,?,?
SMILES,HT1080 IDH1KD tx,HT1080-NT tox,TDP1 cell CPT,DT40 TDP1 no CPT,IL1B secr inh
COc1cccc(Cc2nc3ccccc3nc2SCC(=O)N2CCCc3ccccc32)c1,/,/,18.4µM*,?,/
CCc1ccc(-n2nc3cc(C)c(NC(=O)c4cccc5ccccc45)cc3n2)cc1,/,/,20.6µM*,?,/
CCc1nc2ccc(C(=O)NCCc3ccc(OC)cc3)cc2nc1CC,12.3%,5.0%,?,?,-29.4
CCN(CC)S(=O)(=O)c1ccc(N2CCOCC2)c(NC(=O)c2cccc3c(=O)c(C)c(-c4ccccc4)oc23)c1,1.6%,-18.6%,5.8µM*,9.2µM*,-24.8
O=C(c1ccccc1)N1CCC(c2nc(-c3ccc(S(=O)(=O)NCC4CCCO4)cc3)no2)CC1 (stereo not given),-2.9%,?,10.3µM*,10µM*,-72.0*
COc1cc(OC)c(N(C)S(=O)(=O)c2cccc(C(=O)Nc3nc(C)cs3)c2)cc1Cl,-12.2%,-7.8%,16.4µM*,?,15.9
CN(C)CCCN(Cc1cc2cc3c(cc2[nH]c1=O)OCO3)C(=S)NCc1ccco1,-11.3%,-1.8%,8.7%,-27.4%,?
C=C1NN(Cc2ccccc2)C(=O)N1c1ccc(OCc2ccccc2)cc1,/,/,11.2µM*,11.2µM*,/
CCC1CCCCN1CCCNC(=O)CSc1nc2nc(C)c(Cc3ccccc3)c(C)n2n1 (stereo not given),-1.3%,-18.1%,0.4%,-14.2%,-67.1*
CCN(CC)c1ccc(C=C2C(=O)OC(c3ccccc3)OC2=O)cc1 (stereo not given),-3.2%,4.2%,4.9%,-20.6%,7.4
O=C(c1ccc(Cl)c(S(=O)(=O)N2CCCCC2)c1)N1CCN(Cc2ccccc2)CC1,-12.8%,-19.3%,?,?,i
O=C(Nc1ccc(-c2nc3ccccc3s2)cc1)c1cc(-n2cnnc2)ccc1Cl,11.2µM*,10µM*,23.1µM*,13µM*,-84.0*
CC(=O)Nc1ccc(S(=O)(=O)Nc2ccc(Cl)cn2)cc1,1.0%,6.9%,-6.2%,-5.0%,7.9
